Source: PubChem BioAssay (National Center for Advancing Translational Sciences (NCATS))
This is a sample that favours compounds with a hit; in the whole collection about 12% have one here.
BAZ2B block – BAZ2B (human) inhibition. AlphaScreen BAZ2B-H3K14Ac peptide displacement. Potency, µM (highest dose often 114 µM), usual class: inhibitors. 360,000 tested, 4.4% active; note: nearly all actives have a fitted effect of over 60% in size
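Protein-peptide AlphaScreen: BAZ2B 50 nM, b-H3K14Ac 50 nM, 1x PBS pH 7.4 + 0.01% Tween-20. Preincubation 30 min RT; cpd 30 min RT (top 110 uM); beads 20 min RT, light-protected.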
Sfp inh – Sfp phosphopantetheinyl transferase inhibition; Biochemical Sfp PPTase activity, qHTS; 310,000 tested, 3.5% active; Q9F4F7; Potency, µM, usual class: inhibitors;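 note: the enzyme is Sfp with the accession as filed and its product quenches rhodamine fluorescence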
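With Hepes-Na pH 7.6 buffer containing 10 mM MgCl2, Sfp (15 nM) modified BHQ-2-YbbR (12.5 uM) using rhodamine-CoA (5 uM). Two reads 30 minutes apart at 525/598 nm yielded each well's rate.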
JMJD2A Tudor inh – JMJD2A Tudor domain (human) inhibition; AlphaScreen JMJD2A-Tudor / H3K4me3 peptide binding; Potency, µM (doses to about 114 µM), usual class: inhibitors; 390,000 tested, 4.4% active; note: nearly all actives have a fitted effect of over 50% in size
HP1b chromo inh – inhibitors of HP1-beta chromodomain binding to methylated histone tails. 390,000 tested, 0.56% active. P83916. Potency, µM (titrated, usually from 114 µM), usual class: inhibitors. AlphaScreen HP1-beta / biotin-H3K9me3 peptide binding; note: nearly all actives have a fitted effect of over 70% in size
Target sequence (P83916 whole entry, looked up): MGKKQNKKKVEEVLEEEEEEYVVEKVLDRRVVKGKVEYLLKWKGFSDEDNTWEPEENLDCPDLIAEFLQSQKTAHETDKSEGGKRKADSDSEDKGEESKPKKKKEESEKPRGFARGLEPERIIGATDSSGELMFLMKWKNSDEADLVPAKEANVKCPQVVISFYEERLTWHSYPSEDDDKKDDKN
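AlphaScreen: HP1-beta (50 nM) preformed 30 min with biotin-H3(1-18)K9me3 peptide (50 nM) in PBS pH 7.4, 0.01% Tween-20. Compound added for 30 min at RT, then streptavidin donor/nickel chelate acceptor beads (10 ug/mL) for 30 min.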
G9a block – blocks human histone lysine methyltransferase G9a; Q96KQ7; G9a H3K9 monomethylation, AlphaScreen, 2 h; Potency, µM (doses to about 102 µM), usual class: inhibitors; 350,000 tested, 8.8% active; AID 504332; note: nearly all actives have a fitted effect of over 75% in size
Target sequence (Q96KQ7 913-1193 limits assumed): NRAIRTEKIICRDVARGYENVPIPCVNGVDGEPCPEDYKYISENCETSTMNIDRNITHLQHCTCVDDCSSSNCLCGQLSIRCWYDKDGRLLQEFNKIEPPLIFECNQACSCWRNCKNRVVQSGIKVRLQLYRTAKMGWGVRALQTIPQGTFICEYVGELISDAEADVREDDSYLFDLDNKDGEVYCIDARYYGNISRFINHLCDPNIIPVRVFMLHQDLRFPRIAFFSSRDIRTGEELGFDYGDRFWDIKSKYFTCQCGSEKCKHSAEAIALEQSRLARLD
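Readings reflect AlphaScreen signal from monomethyl-H3K9 antibody detection. HMT at 20 nM; substrate b-H3K9 500 nM; cofactor SAM 20 uM; 2 h RT reaction; compounds tested as titrations in qHTS with 15 min preincubation.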
Each line names hits and unclear results; the compound was inactive in the other large screens; ! = not active in a repeat. Calls come from the whole dose curve; as a rule, active = well fitted curve in the direction sought with a large enough effect; inconclusive = small, poorly fitted or top-dose-only effect, or another doubt; inactive = no such curve, though single readings can be large; an effect the other way counts as inactive or inconclusive.

COc1ccc(N2CCN(C(=O)CCc3c(C)nc4cc(-c5ccc(OC)cc5OC)nn4c3C)CC2)cc1	BAZ2B block 18µM, G9a block inconclusive (no result: Sfp inh)
COc1ccc(Nc2cc(C(=O)N3CCc4ccccc4C3)c3ccccc3n2)c(OC)c1	BAZ2B block inconclusive, JMJD2A Tudor inh inconclusive, G9a block 18µM
O=C(c1cccc(F)c1)N1CCN(CC2CC3C=CC2C3)CC1 (centres undefined)	BAZ2B block 50.1µM, JMJD2A Tudor inh 5.62µM, HP1b chromo inh inconclusive, G9a block 10µM
CC(C)c1ccc(NC(=O)CN2CCN(C(=O)C3CCCO3)CC2)cc1 (centres undefined)	none
COc1ccc(C(=O)NCc2nnc(SCC(=O)Nc3cc(Cl)ccc3OC)o2)cc1	none
CCN(c1ccccc1)S(=O)(=O)c1ccc(Cl)c(NC(=O)COC(=O)c2ccc(O)cc2)c1	HP1b chromo inh inconclusive
COc1ccc(/C=C2\SC(=S)N(NC(=O)c3ccncc3)C2=O)cc1OC	BAZ2B block inconclusive (no result: JMJD2A Tudor inh, HP1b chromo inh, G9a block)
Cc1ccc(SCC(=O)c2ccc(CC(=O)O)s2)cc1	BAZ2B block 50.1µM, JMJD2A Tudor inh inconclusive (no result: G9a block)
CCOCCCNC(=O)Cn1ncc2c([nH]c3ccc(C)cc32)c1=O	none (no result: Sfp inh)
COC(=O)c1cc(C)nc2c1C(=O)C(=O)C=C2N1CCOCC1	BAZ2B block 50µM, G9a block 45µM
NCCOB(c1ccccc1)c1ccccc1	Sfp inh 56µM! (no result: BAZ2B block, JMJD2A Tudor inh, HP1b chromo inh)
CCOc1cc(-c2nc(-c3ccc(Br)cc3)no2)cc(OCC)c1OCC	none (no result: Sfp inh)
COc1ccccc1-c1noc(-c2ccc(NCC3CCCO3)c([N+](=O)[O-])c2)n1 (centres undefined)	none (no result: Sfp inh)
COCCNC(=O)Cn1c(=O)c2cccn2c2ccc(F)cc21	JMJD2A Tudor inh inconclusive (no result: Sfp inh)
COc1ccc(Cc2nnc(NS(=O)(=O)c3ccc(Cl)cc3)s2)cc1OC	BAZ2B block inconclusive, G9a block 31.6µM
COC(=O)Nc1nc2c(s1)CCCC2	none
COc1ccc(NC(=O)CN2CCN(CC(=O)Nc3ccccc3OC)CC2)c(OC)c1	G9a block inconclusive
CCCNC(=O)NS(=O)(=O)c1ccc(Cl)cc1	none
O=C(/C=C\c1ccco1)Nc1nc(-c2ccc3ccccc3c2)cs1	BAZ2B block inconclusive, G9a block 50.1µM
CCN(CC)C(=O)c1sc2c(c1C)c(=O)n(-c1ccc(C)c(C)c1)c(=O)n2CC(=O)Nc1ccc(OC)cc1OC	none (no result: Sfp inh)
CCOC(=O)/C(=N\Nc1ccccc1Cl)N1CCN(C)CC1	none
Cc1ccccc1NC(=O)Cc1nc(COC(=O)c2cc(Cl)ccc2O)cs1	none
O=C(NCc1ccco1)c1csc(Nc2ccccc2Cl)n1	BAZ2B block inconclusive, Sfp inh 28.2µM, G9a block 31.6µM
CCCCn1c(/C=C/c2ccco2)nc2ccccc21	G9a block 8.9µM
CCN(/N=C/c1ccc(Cl)cc1)c1cc(=O)n(C)c(=O)[nH]1	JMJD2A Tudor inh 40µM
NC(=O)c1ccccc1NC(=S)NC(=O)c1ccc(Br)o1	Sfp inh 22µM, G9a block 45µM
O=C(O)C1C2C=CC(C3CC23)C1C(=O)N1CCc2ccccc21 (centres undefined)	Sfp inh inconclusive, JMJD2A Tudor inh 20µM, G9a block 79µM
CCOC(=O)NCc1ccc2[nH]c(C)cc2c1	JMJD2A Tudor inh inconclusive, G9a block inconclusive
COC(=O)C(Cc1ccc(O)cc1)NC(=O)c1ccc2c(c1)OCCO2 (centres undefined)	none
COc1ccc2c(c1)O[C@@H](c1ccc3c(c1)OCO3)[C@H](O)C2=O	none (no result: BAZ2B block, JMJD2A Tudor inh, HP1b chromo inh, G9a block)
CC1(C)Cc2c(sc3[nH]c(=S)[nH]c(=O)c23)CO1	Sfp inh inconclusive, JMJD2A Tudor inh 89.1µM (no result: G9a block)
Cc1ccc(C)c(S(=O)(=O)N2CCN(C(=O)c3ccncc3)CC2)c1	none (no result: Sfp inh)
COC(=O)NC(c1ccc(F)cc1)C(C(C)=O)C(=O)OC (centres undefined)	none (no result: BAZ2B block, JMJD2A Tudor inh, HP1b chromo inh, G9a block)
Cc1c(C(=O)NCCN2CCOCC2)oc2ccc(Br)cc12	BAZ2B block 50µM, HP1b chromo inh inconclusive (no result: Sfp inh)
Cc1ccc2[nH]c(=O)c(CN(Cc3ccco3)C(=O)c3cccs3)cc2c1	none (no result: JMJD2A Tudor inh, HP1b chromo inh)
CC(C)=CCC/C(C)=C/CO/N=C1/C[C@@H](O)[C@@H](O)[C@@H]2[C@@H]3C(=O)N(C[C@@H]4CCCO4)C(=O)[C@H]3CC[C@@H]12	none (no result: BAZ2B block, JMJD2A Tudor inh, HP1b chromo inh, G9a block)
N#CC1=C2C=CC=CN2CC1=O	BAZ2B block 50µM, Sfp inh inconclusive, JMJD2A Tudor inh 8.9µM, G9a block 4µM
